Screening results as filed in PubChem.
LASV entry inh = Lassa virus entry inhibition; AID 540256; 300,000 compounds, 1.2% hits; Potency, µM (series often up to 37.9 µM), most hits filed as inhibitors; Lassa virus pseudotype entry inhibition, cell reporter; calls by dose curve; tested in HEK293 cells; note: nearly all actives have a fitted effect of over 50% in size
Cycloheximide cs = counter-screen for Shiga toxin inhibitors: cycloheximide protein synthesis inhibition | 300,000 compounds, 12% hits | max response, % | cell reporter, cycloheximide protein synthesis inhibition counterscreen; in the data active = max response mostly above about 13%, no sharp cut-off; inactive = mostly below about 14%; note: read at 38.3 µM for the half of the compounds with a filed dose
Marburg entry inh = inhibitors of Marburg virus binding or cell entry; Marburg virus pseudotyped entry inhibition, cell reporter; Potency, µM (highest dose often 37.8 µM), most hits filed as inhibitors; 300,000 compounds, 1.8% hits; calls by dose curve; tested in HEK293 cells
Shiga toxin inh = blocks Shiga toxin action in Vero cells | Vero cells, Shiga toxin protein synthesis inhibition reporter | inhibition, % at 38.7 µM | 290,000 compounds, 9.2% hits | AID 2315; in the data active = inhibition mostly above about 28%, no sharp cut-off; inactive = mostly below about 43%
Each line names hits and unclear results; the compound was inactive in the other large screens; ! = not active in a repeat. Sampled rows, rich in hits. Any-hit rate of the full collection: about 12%.

Cc1cc2nc(-c3cccnc3SCC(=O)NC(C)C)[nH]c2cc1C	Cycloheximide cs 79.5, Shiga toxin inh 65.7 (no result: LASV entry inh, Marburg entry inh)
COc1ccc(-c2nc(SCC(=O)N3CCC(C)CC3)n[nH]2)cc1	LASV entry inh 3.16µM (no result: Cycloheximide cs, Marburg entry inh, Shiga toxin inh)
O=c1cc(/C=C/c2ccccc2)oc2ccccc12	LASV entry inh inconclusive, Cycloheximide cs 47, Marburg entry inh inconclusive, Shiga toxin inh 107
Cc1ccnc(NC(=O)c2ccc(OCC3CCCO3)cc2)c1 (centres undefined)	LASV entry inh 6.3µM, Marburg entry inh 3.5µM (no result: Cycloheximide cs, Shiga toxin inh)
O=C(/C=C/c1ccc(Br)cc1)NCc1cccs1	LASV entry inh 2.6µM, Cycloheximide cs 50, Shiga toxin inh 112
O=C(NNC(=O)C1C2CCC(C2)C1C(=O)O)c1cccc(Cl)c1 (centres undefined)	Cycloheximide cs 19.4
COc1ccc(OCc2cc(C(=O)NCc3cccc(C)n3)no2)c(Cl)c1	Cycloheximide cs 61, Marburg entry inh inconclusive, Shiga toxin inh 138
O=C1c2ccccc2NC(c2ccc([N+](=O)[O-])cc2)N1O (centres undefined)	LASV entry inh inconclusive, Marburg entry inh inconclusive
CN(C(=O)c1ccccc1)c1nc2ccccc2s1	LASV entry inh inconclusive, Cycloheximide cs 46.0, Marburg entry inh 8.91µM, Shiga toxin inh 73.8
NC(=O)[C@@H]1CCCN1C(=O)C(Cc1cnc[nH]1)NC(=O)C1CCC(=O)N1 (some centres undefined)	none (no result: LASV entry inh, Marburg entry inh)
CN(CC(O)COc1ccccc1F)C1CCCCC1 (centres undefined)	Marburg entry inh inconclusive
O=C(CC(Nc1cccc(Cl)c1Cl)C(=O)O)c1ccccc1 (centres undefined)	Cycloheximide cs 57, Shiga toxin inh 102 (no result: LASV entry inh, Marburg entry inh)
CN(C)CCCNC(=O)C1(O)c2cc(Br)ccc2NC(=O)N1c1c(F)cccc1F (centres undefined)	none (no result: LASV entry inh, Marburg entry inh)
COc1cccc(CN2CCC(N(CCc3ccccc3)Cc3ccccc3)CC2)c1OC	LASV entry inh inconclusive, Marburg entry inh 7.94µM
Cc1ccc(-c2[nH]nc(N)c2N=Nc2ccccc2C)cc1	LASV entry inh inconclusive, Marburg entry inh 8.2µM
CN1CCCN(C(c2ccccc2)c2ccc(Cl)cc2)CC1 (centres undefined)	LASV entry inh 13µM, Marburg entry inh inconclusive
COc1ccc(C(=O)NC(C)CCc2ccccc2)cc1 (centres undefined)	Cycloheximide cs 19.2 (no result: Shiga toxin inh)
CCN(CC)c1ccc(NC(=O)C(Cc2ccccc2)NS(=O)(=O)c2ccc(Br)s2)c(C)c1 (centres undefined)	none (no result: Cycloheximide cs, Shiga toxin inh)
O=C(CNS(=O)(=O)c1ccc(Br)s1)Nc1ccc2c(c1)OCCO2	Cycloheximide cs 31.6, Marburg entry inh inconclusive
O=C(CCC(=O)N1CCCC1)N1CCCC1	none
O=C(N/N=C/C=C/c1ccco1)c1cccnc1	none
Cc1ccc(C)c2sc(N3CCN(C(=O)C(C)(C)C)CC3)nc12	none (no result: Cycloheximide cs, Marburg entry inh, Shiga toxin inh)
COc1ccc2cc3cc(C(=O)NC4CC4)sc3nc2c1	Cycloheximide cs 48, Shiga toxin inh 57 (no result: LASV entry inh, Marburg entry inh)
O=c1/c(=C\c2cccn2-c2ccccc2)sc2nc3ccccc3n12	LASV entry inh inconclusive, Shiga toxin inh 28
CC(C)c1ccc(NC(=S)N2CCN(Cc3ccccc3)CC2)cc1	Cycloheximide cs 12 (no result: LASV entry inh, Marburg entry inh)
Cc1cc2nccc(-c3ccc(Cl)cc3Cl)n2n1	none (no result: LASV entry inh, Marburg entry inh)
CCN(CC)CCCNC(=O)c1ccc(N2CCCCC2)c(NS(=O)(=O)c2ccc(C)cc2)c1	Marburg entry inh 15µM
Cc1ccc(NC(=O)Cn2c(=O)n(CCCCCC(=O)NCc3ccc(F)cc3)c(=O)c3sccc32)cc1C	none (no result: Cycloheximide cs, Shiga toxin inh)
COC(=O)CC1=CO[C@@H](O)[C@@H]2C(CO)=CC[C@@H]12	none (no result: LASV entry inh, Cycloheximide cs, Shiga toxin inh)
O=C(NCCc1ccc(Cl)cc1Cl)c1cccnc1	none
CC1(C)CC(=O)C(Sc2ccccc2[N+](=O)[O-])=C(O)C1	Marburg entry inh inconclusive
CCOC(=O)C1=C(C)NC(=O)NC1c1ccc(N2CCC(c3ccccc3)=N2)cc1 (centres undefined)	Cycloheximide cs 11, Shiga toxin inh 26 (no result: LASV entry inh, Marburg entry inh)
CCOc1ccc(OCC)c(NC(=O)c2ccc(-c3ccccc3)s2)c1	none (no result: Cycloheximide cs, Shiga toxin inh)
CCOc1ccccc1NC(=O)c1ccc2ccccc2c1	Cycloheximide cs 22.9 (no result: Shiga toxin inh)
CN1C2CCC1CC(OC(c1ccccc1)c1ccccc1)C2 (centres undefined)	Marburg entry inh 5µM (no result: LASV entry inh)
O=C1CN(CC(=O)N2CCCCC2)c2ccccc2O1	Cycloheximide cs 24
O=C(O)Cn1cc(/C=c2/sc3nc4ccccc4n3c2=O)c2ccccc21	LASV entry inh inconclusive, Cycloheximide cs 37, Marburg entry inh inconclusive, Shiga toxin inh 115
CCN(CC(=O)Nc1c(F)cccc1F)C(=O)c1ccc(NC(=O)CC2SC(N3CCCC3)=NC2=O)cc1 (centres undefined)	none (no result: Cycloheximide cs, Shiga toxin inh)
CC(C)CCNC(=O)c1ccc(Cn2c(SCC(N)=O)nc3ccccc3c2=O)cc1	none (no result: Cycloheximide cs, Marburg entry inh, Shiga toxin inh)
Cc1ccccc1C(=O)Nc1nnc(SC(C)C)s1	Cycloheximide cs 30 (no result: LASV entry inh, Marburg entry inh)
COc1ccc(N=C2SC(CC(=O)Nc3cccc(Cl)c3)C(=O)N2Cc2ccco2)cc1 (centres undefined)	LASV entry inh inconclusive, Cycloheximide cs 37, Marburg entry inh inconclusive, Shiga toxin inh 16
COc1cc(CCN2C(=O)c3cccc4cccc(c34)C2=O)c(S(=O)(=O)N2CCC(C)CC2)cc1OC	LASV entry inh inconclusive, Marburg entry inh inconclusive
Cc1cc(C)n(-c2nc(SCC(=O)O)c3c4c(sc3n2)CCCC4)n1	none (no result: LASV entry inh, Marburg entry inh)
COc1ccccc1N1CCN(c2cc(N3CCCC3)nc(C)n2)CC1	none
CC(=O)c1cccc(NC(=O)c2cc(C)no2)c1	none (no result: LASV entry inh, Marburg entry inh)
COc1cc(OC)c2c(c1)OC(=O)CC2c1ccccc1OC (centres undefined)	none (no result: LASV entry inh, Marburg entry inh)
CCCCCCCCCC[Si](C)(C)CCC(=O)N[C@@H](Cc1ccc(C)cc1)c1ccccc1	none (no result: LASV entry inh, Cycloheximide cs, Shiga toxin inh)
Cc1ccc(-c2cc(C(=O)N/N=C/C(Br)=C/c3ccccc3)n[nH]2)o1	LASV entry inh inconclusive, Marburg entry inh inconclusive
O=C(N/N=C\c1ccccn1)c1cccc(C(=O)N/N=C\c2ccccn2)n1	none (no result: Cycloheximide cs, Shiga toxin inh)
COc1ccc(OC)c(NC(=O)CN2C(=O)NC3(CCOc4ccccc43)C2=O)c1 (centres undefined)	Marburg entry inh inconclusive
COC(=O)c1ccc(N2C(=O)Cc3cc(OC)c(OC)cc3C2c2ccc(F)cc2)cc1 (centres undefined)	none (no result: Cycloheximide cs, Shiga toxin inh)
O=c1nc2onnc2c(C=NO)[nH]1	none (no result: Cycloheximide cs, Shiga toxin inh)
O=C1CC(c2ccccc2)CC(O)=C1C=NC1CCCC1 (centres undefined)	none
CC(C)CN1CCNC(=O)C1CC(=O)NCCc1cnn(-c2ccccc2)c1 (centres undefined)	none
Cc1cccc2nc(COc3ccc(Cl)c4cccnc34)cn12	LASV entry inh inconclusive, Cycloheximide cs 33, Shiga toxin inh 102
N#CC(c1ccc(Cl)cc1)c1cccc(Cl)n1 (centres undefined)	none
CCCC[C@]12Cc3cc(OC)c(OC)cc3[C@H](O1)c1c(cc(-c3ccccc3)oc1=O)O2	none (no result: LASV entry inh, Cycloheximide cs, Shiga toxin inh)
Cc1nc(Cl)c(C(=O)NCCc2ccccc2)c(C)c1[N+](=O)[O-]	none (no result: LASV entry inh, Marburg entry inh)
Cc1ccc(-c2[nH]nc(N)c2N=Nc2cccc(Cl)c2C)cc1	LASV entry inh inconclusive, Marburg entry inh 20µM
O=C1C(c2[nH]c3ccc(S(=O)(=O)O)cc3c2O)=Nc2ccc(S(=O)(=O)O)cc21	none (no result: LASV entry inh, Marburg entry inh)
COc1ccc2nc3sc(C(=O)NCc4cccs4)c(N)c3cc2c1	Cycloheximide cs 51, Shiga toxin inh 83 (no result: LASV entry inh)
COc1cccc(NC(=O)CN2CCc3ccccc3C2)c1	Cycloheximide cs 17.3 (no result: LASV entry inh, Marburg entry inh)
O=c1c2ccccc2nc(/C=C/c2ccc([N+](=O)[O-])o2)n1-c1ccc(O)cc1	LASV entry inh inconclusive, Marburg entry inh 3.2µM
CCN(CC)c1ccc(NC(=O)COc2ccccc2C#N)cc1S(=O)(=O)Nc1ccc(OC)cc1	LASV entry inh inconclusive, Marburg entry inh inconclusive, Shiga toxin inh 44.0
